In ChEMBL document CHEMBL3988442, “University of Dundee, Small-Polar-MMV Screening Library” (2021):
About 13,000 (27%) of roughly 48,000 compounds showed an effect of 50% or more. This is one part of the list.

tested on: Wolbachia pipientis; assay: Anti-Wolbachia Cell-Based Screen; format: functional; design: scale not given: in the data most compounds retested in dose-response had high values; conditions: 5 µM

| Compound | Percent Effect |
| --- | --- |
| CSCCCn1ccnc1-c1cccc(C#N)c1 | -12.84% |
| CC(C)c1ncncc1C(=O)NCCN1CCCS1(=O)=O | -1.199% |
| CC(=O)N(CCc1nc(-c2cc(C(N)=O)oc2C)cs1)C(C)C | 1.206% |
| O=C(NCCCN1CCOCC1)c1ccnc(OCc2ccccc2)c1 | 13.78% |
| Cc1ncsc1C(=O)N[C@@H](Cc1ccccc1)C(N)=O | 5.528% |
| NCC1Cc2cc(-c3nccc(N4CCC(O)CC4)n3)cc(Cl)c2O1 (stereo unspecified) | -10.94% |
| CC(=O)N1CCO[C@@H]2CN(Cc3cccc(Cl)c3)C[C@@H]2C1.O=C(O)C(F)(F)F | 105.7% |
| COCCCNC(=O)CN(C)C(C)c1nc(C)no1 (stereo unspecified) | 131.6% |
| COC1CN(C(=O)CC(C)(C)C)CCC(=O)N(C)c2ccccc21 (stereo unspecified) | 105.9% |
| COCCN1CCC2(CCC1=O)CN(c1ccnc(SC)n1)CCN2C (stereo unspecified) | 3.783% |
| Cc1ccc(-c2cc(C(=O)NCC3CCOC3)n[nH]2)s1 (stereo unspecified) | -13.79% |
| O=C(C1CCC2(CCN(c3nncs3)CC2)C1)N1CCCC1 (stereo unspecified) | -10.32% |
| COc1cc(NC(=O)C2CC(=O)N(c3cccc(Br)c3)C2)ncn1 (stereo unspecified) | -7.851% |
| CCn1c(C)nnc1SCCNC(=O)c1cnc(C(C)(C)C)nc1O | -1.576% |
| COc1cccc([C@@H](C)n2ccnc2-c2cc3n(n2)CCNC3)c1 | -10.36% |
| CN(C)CC1(O)CCN(C(=O)Cc2ccc3c(c2)CCC3)C1 (stereo unspecified) | 113.1% |
| O=C(NCCn1nc(-n2cncn2)ccc1=O)c1ccsc1 | 90.98% |
| O=C(NCCN1CCC(c2cccs2)CC1)c1ccccc1C(F)(F)F | 6.812% |
| c1ccc(CN2CCC(CCNc3ncnc4c3CCNCC4)C2)cc1 (stereo unspecified) | 82.99% |
| CC(C)n1nccc1NC(=O)NCCc1nc2ccc(F)cc2n1C | -24.15% |
| CC(C)N(CC(N)=O)Cc1c(Cl)ccc2cccnc12 | 35.48% |
| CNC(=O)c1ccc(CNC(=O)c2ccc(Cl)cc2F)cc1 | 6.561% |

| Compound | Percent Effect |
| --- | --- |
| Cc1nc(C)n(CC2CCCCN2CCC(=O)Nc2cc(C)on2)n1 (stereo unspecified) | 5.676% |
| Oc1cccc(-c2cc(CC3(N(CC4CC4)CC4CC4)COC3)no2)c1 | 2.791% |
| Cc1ccc(C(=O)N2CCC(n3cc(CO)nn3)CC2)cn1 | 1.663% |
| O=C(O)C(F)(F)F.O=C(c1ccnnc1)N1C[C@@H]2C[C@@H](c3nc(C4CC4)cs3)O[C@@H]2C1 | 114.8% |
| Cc1cc2n(n1)CC(CNC1CCN(CCc3ccccc3)CC1)CN2 (stereo unspecified) | 3.275% |
| CC(C)c1cc(C(=O)N2CCN(Cc3ccc(C#N)cc3)CC2)n[nH]1 | 1.28% |
| CC[C@H](C)Nc1nccc(-c2cnc3sc(C)cn3c2=O)n1 | 91.04% |
| O=C(NCc1ccco1)[C@@]12CCO[C@@H]1CCN(c1ncccn1)C2.O=C(O)C(F)(F)F | -9.525% |
| Cc1ccc(-c2[nH]c3ccccc3c2C(=O)O)c(C)c1 | 112.6% |
| COc1ccc2c(c1)CN(C)C(=O)CCN2CC(O)C(F)(F)F (stereo unspecified) | 104.6% |
| O=C1CC2(CCN(CC3CCOC3)CC2)CN1Cc1cc(F)cc(F)c1 (stereo unspecified) | 4.353% |
| Cc1cnn(CC2CCCN2C(=O)c2ccc3cc[nH]c3c2)c1 (stereo unspecified) | 7.467% |
| O=S(=O)(NCCc1nnc2ccccn12)c1cccnc1 | -2.198% |
| O=C(C1CCOCC1)N1CCO[C@H]2[C@@H](OCc3ccncc3)CC[C@@H]21 | -9.852% |
| CC(C)CN1CCC(NC(=O)N(C)Cc2csc3ccccc23)CC1 | 14.6% |
| CC(C)Nc1nc2c(c(NC3CC3)n1)CN(C(=O)c1ccnnc1)CC2 | 10.08% |
| O=C(Nc1ccc(F)cc1)C1CNCCN1C(=O)CCO (stereo unspecified) | -8.613% |
| CCSc1cc(C(=O)N(C(C)C)C2CC2)ccn1 | -12.03% |
| CC(C)N1CCC(NCc2cccnc2N(C)Cc2ccccc2)CC1 | -0.8543% |
| Cc1cc(NS(=O)(=O)c2cnc3onc(C)c3c2)no1 | -3.715% |
| CC(=O)N1Cc2ccnn2CC(C(=O)NCc2cccnc2)C1.O=C(O)C(F)(F)F (stereo unspecified) | 105.9% |
| Cc1cc(C(=O)N2CCNC(=O)C2)c(C)n1Cc1ccccn1 | -1.908% |

| Compound | Percent Effect |
| --- | --- |
| CC(C)C(=O)N1CCN(CCOc2cccc(C#N)c2)CC1 | 22.03% |
| CCC(C(=O)NCc1csc(-c2ncccn2)n1)n1cccn1 (stereo unspecified) | 6.719% |
| O=C(NCc1ccco1)[C@H]1C[C@@H]2CCN(c3cccc(F)c3)C[C@H]2O1.O=C(O)C(F)(F)F | 104.2% |
| Cn1ccnc1-c1cccc(NC(=O)NCC(=O)NC(C)(C)C)c1 | -2.22% |
| Cc1ccc(N2CCCN(C(=O)CC3C=CCC3)CC2)nn1 (stereo unspecified) | 107% |
| c1cc(-c2nnn3c2COC(CNCC2CCOCC2)C3)ccn1 (stereo unspecified) | -54.53% |
| Cc1cccnc1N1CCN(C(=O)CCc2ccccn2)CC1 | -3.662% |
| CCCN(Cc1ccc(C#N)cc1)Cc1nnsc1Cl | 8.987% |
| CCn1cc2c(n1)CN(Cc1ccc(C)o1)CC2COCC1CC1.O=C(O)C(F)(F)F (stereo unspecified) | 26.1% |
| COc1cccc(S(=O)(=O)N2CCC(O)(CN(C)C)C2)c1 (stereo unspecified) | -4.6% |
| N#CCCCS(=O)(=O)NC1(c2ccc(F)cc2)CC1 | 94.21% |
| CCCC(NC(=O)c1cc(C2CC2)[nH]n1)c1nnc2ccccn12 (stereo unspecified) | 4.911% |
| O=C(Cc1ccc(F)cc1Cl)N[C@@H]1CCNC[C@H]1O | 6.286% |
| O=C(NCC1Cn2nnc(-c3ccncc3)c2CO1)c1ccsc1.O=C(O)C(F)(F)F (stereo unspecified) | -1.201% |
| COc1ccc(-c2cc3nn(CC(N)=O)c(=O)n3c(C)n2)cc1 | 110.8% |
| Cc1cc(CN2CC[C@H]3[C@H]2CCN3CC(=O)N(C)C)oc1C.O=C(O)C(F)(F)F.O=C(O)C(F)(F)F | -40.85% |
| Cc1ccc2c(n1)N(CCN(C)C)CCN(C(=O)c1ccco1)C2 | 15.51% |
| Cc1cc2n(n1)CC(CNC1CCN(Cc3ccccc3C)CC1)CN2 (stereo unspecified) | -1.399% |
| FC(F)(F)C1CCCn2c(CNCc3ccco3)nnc21 (stereo unspecified) | 4.38% |
| CCc1csc(CNC(=O)C(CC)n2cccn2)n1 (stereo unspecified) | -1.307% |
| CN(CCOCC1CC1)C(=O)Cn1cccc(C(F)(F)F)c1=O | 10.84% |
| Cc1noc(CN2CCCC(Cn3nc(C)nc3C)C2)n1 (stereo unspecified) | 104.9% |
